AC50 and outcome data for 4 compounds are collected here from PubChem BioAssay (EPA / NIEHS).

The structures appear in SMILES notation. Inconclusive results are not listed. Calls of active or inactive are those of the source. The calls were made as follows, unless noted: active = hit-call score of the fitted dose curve at least 0.9, where 1 is the maximum; inconclusive = response in the unintended direction; inactive = score below 0.9.

A short description of experiment [1]: ATG_TCF_b_cat_CIS: Attagene CIS-FACTORIAL HepG2 Assay for human T-Cell-Factor with beta-catenin (TCF/b-cat) (AID 2282965; active = hit-call score of the fitted dose curve at least 0.9, where 1 is the maximum; inactive = score below 0.9). The following applies: HepG2 TCF/beta-catenin cis-reporter transcription, actives raise or lower the signal. In outline: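 Endogenous transcription factor activity is captured through cis-promoter reporter constructs transiently introduced into human HepG2 liver cells. Induced reporter mRNA is measured after 24 h and fitted bidirectionally relative to DMSO.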

Experiment [2] is described as follows: ATG_TAL_CIS: Attagene CIS-FACTORIAL HepG2 Assay for human TAL Basal Promoter (AID 2282966; active = hit-call score of the fitted dose curve at least 0.9, where 1 is the maximum; inactive = score below 0.9;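 also: background control endpoint measuring basal TAL promoter reporter mRNA not a specific factor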). The following applies: HepG2 Attagene cis-factorial TAL promoter reporter; actives raise or lower the signal. The essentials: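 Fluorescence of labelled reporter cDNA fragments, resolved by capillary electrophoresis, gave the readout. Human HepG2 liver cells carried transiently transfected cis-element reporter units and were treated for 24 hours; activity was fitted bidirectionally against DMSO.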

Experiment [3] is described as follows: ATG_TGFb_CIS: Attagene CIS-FACTORIAL HepG2 Assay for human Transforming Growth Factor (TGF) (AID 2282967; active = hit-call score of the fitted dose curve at least 0.9, where 1 is the maximum; inactive = score below 0.9). The following applies: HepG2 Attagene CIS TGFb reporter, mRNA transcription; actives raise or lower the signal. In outline: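 Transcript-level reporter readout: HepG2 transfectants, 24 h exposure, RNA to cDNA, reporter-specific PCR, fluorescent primer extension, capillary sizing against ROX standards. Gain- or loss-of-signal relative to DMSO.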

Experiment [4] can be described thus: ATG_VDRE_CIS: Attagene CIS-FACTORIAL HepG2 Assay for human Vitamin D Receptor Element (VDRE) (AID 2282968; active = hit-call score of the fitted dose curve at least 0.9, where 1 is the maximum; inactive = score below 0.9). The following applies: HepG2 VDRE cis-reporter transcription, actives raise or lower the signal. The essentials: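 Reporter mRNA induction, quantified by capillary electrophoresis of fluorescently labelled RT-PCR products, was read 24 h after dosing HepG2 cells carrying transiently transfected cis-regulated reporter units; gain or loss relative to DMSO.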

For experiment [5], the target named is Estrogen receptor (Homo sapiens) (UniProt P03372). Description: ATG_ERa_TRANS: Attagene TRANS-FACTORIAL HepG2 Assay for human Estrogen Receptor alpha (ERa) (AID 2282970). As to conditions: HepG2 Attagene TRANS ERa GAL4 reporter, mRNA. In outline:
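Human liver HepG2, transient transfection of multiple GAL4-UAS reporter units; TRANS format (exogenous NR-Gal4 chimera). 24 h dosing. Readout: reporter mRNA, RT-PCR, 6-FAM primer extension, HpaI digest, capillary electrophoresis. Positive direction vs DMSO.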

Experiment [6] has as its target Steroid hormone receptor ERR1 (Homo sapiens) (UniProt P11474). Description: ATG_ERRa_TRANS: Attagene TRANS-FACTORIAL HepG2 Assay for human Estrogen-Related Receptor alpha (ERRa) (AID 2282971). The following applies: HepG2 Attagene TRANS reporter, ERRa transactivation. In outline:
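Reporter transcript induction was quantified by RT-PCR and capillary electrophoresis of FAM-labelled, HpaI-cut products after 24 h treatment of HepG2 cells carrying transiently transfected GAL4-UAS reporter units and an exogenous ERRa-Gal4 fusion; activity scored as increase over DMSO.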

Experiment [7] addresses X-box-binding protein 1 (Homo sapiens) (UniProt P17861). Description: ATG_Xbp1_CIS: Attagene CIS-FACTORIAL HepG2 Assay for human X-box Binding Protein 1 (XBP1) (AID 2282972; active = hit-call score of the fitted dose curve at least 0.9, where 1 is the maximum; inactive = score below 0.9). As to conditions: HepG2 XBP1 cis-element reporter, Attagene multiplex; actives raise or lower the signal. The essentials:
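HepG2 cells transiently transfected with multiple cis-element reporter units report endogenous TF activity; 24 h exposure, then reporter mRNA measured by RT-PCR, 6-FAM labelling, HpaI digestion and capillary electrophoresis. Bidirectional fitting versus DMSO.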

Experiment [8] can be described thus: ATG_M_19_TRANS: Attagene TRANS-FACTORIAL HepG2 Assay for M19 Transcription Factor (Internal Marker) (AID 2282974). As to conditions: HepG2 Attagene TRANS-FACTORIAL M19 internal marker reporter. The essentials:
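Transfected HepG2 (GAL4-UAS MRTUs), 24 h compound, TriZol RNA, DNase-treated RT, reporter PCR, FAM label, HpaI digest, CE fluorescence; gain vs DMSO.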

Experiment [9] deals with Estrogen-related receptor gamma (Homo sapiens) (UniProt P62508). Description: ATG_ERRg_TRANS: Attagene TRANS-FACTORIAL HepG2 Assay for human Estrogen-Related Receptor gamma (ERRg) (AID 2282977).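 Also: hits increase reporter signal over DMSO so potencies reflect activators.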 As to conditions: HepG2 Attagene TRANS reporter, ERRg transactivation. In outline:
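Transfect HepG2 with multiple GAL4-UAS reporter transcription units; dose chemicals 24 h; isolate RNA, reverse-transcribe with oligo(dT), PCR-amplify, label with 6-FAM, digest with HpaI; size fragments by capillary electrophoresis. DMSO serves as negative control.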

Experiment [10] concerns the target Oxysterols receptor LXR-alpha (Homo sapiens) (UniProt Q13133). Description: ATG_LXRa_TRANS: Attagene TRANS-FACTORIAL HepG2 Assay for human Liver X Receptor alpha (LXRa) (AID 2282980). As to conditions: HepG2 Attagene TRANS reporter, LXRa transactivation. In outline: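 Transfect HepG2 with GAL4-UAS multiplex reporter constructs (TRANS format, chimeric receptor-GAL4); treat 24 h; extract RNA, reverse-transcribe, PCR-amplify, FAM-label, HpaI-digest; resolve fragments by capillary electrophoresis. Upward response vs DMSO.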

Experiment [11] addresses Oxysterols receptor LXR-beta (Homo sapiens) (UniProt P55055). Description: ATG_LXRb_TRANS: Attagene TRANS-FACTORIAL HepG2 Assay for human Liver X Receptor beta (LXRb) (AID 2282981). The following applies: HepG2 Attagene TRANS GAL4-LXRb reporter, mRNA. In outline: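 Transient transfection HepG2 (multiplexed RTUs, GAL4-UAS); NR-Gal4 chimera; 24 h exposure; RNA → RT-PCR → 6-FAM primer extension → HpaI → CE; increase vs DMSO.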

The target of experiment [12] is Transcriptional activator Myb (Homo sapiens) (UniProt P10242). Description: ATG_Myb_CIS: Attagene CIS-FACTORIAL HepG2 Assay for human Myeloblastosis (Myb) Proto-Oncogene Transcription Factor (AID 2282986; active = hit-call score of the fitted dose curve at least 0.9, where 1 is the maximum; inactive = score below 0.9). As to conditions: HepG2 Attagene CIS-FACTORIAL Myb reporter transcription; actives raise or lower the signal. The essentials: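 After 24 h of compound dosing, total RNA from transfected HepG2 cells is reverse-transcribed and the reporter sequences amplified, labeled and separated by capillary electrophoresis. Values come from bidirectional fitting against DMSO.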

For experiment [13], the target named is Nuclear receptor subfamily 1 group I member 3 (Homo sapiens) (UniProt Q14994). Description: ATG_CAR_TRANS: Attagene TRANS-FACTORIAL HepG2 Assay for human Constitutive Androstane Receptor (CAR) (AID 2282969).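 Also: activators raise reporter mRNA above DMSO so AC50 marks induction.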 The following applies: HepG2 Attagene TRANS-FACTORIAL CAR reporter. The essentials: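 Readout is reporter mRNA induction, quantified by fluorescent primer extension and capillary electrophoresis after RT-PCR. Cells were HepG2 transiently carrying chimeric NR-Gal4 constructs with GAL4-UAS reporters, treated for 24 h; activity scored upward from DMSO.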

For experiment [14], the target named is Glucocorticoid receptor (Homo sapiens) (UniProt P04150). Description: ATG_GR_TRANS: Attagene TRANS-FACTORIAL HepG2 Assay for human Glucocorticoid Receptor (GR) (AID 2282978).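 Also: activators score as hits since higher reporter transcript over DMSO is fitted.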 The following applies: HepG2 Attagene TRANS GR reporter, mRNA transcription. In outline:
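After 24 h incubation with test chemical, transfected HepG2 cells were lysed for RNA; reporter cDNA was amplified, FAM-labelled, HpaI-digested and sized on a capillary analyser. Signal gain relative to DMSO was scored.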

In experiment [15] the target is Hepatocyte nuclear factor 4-alpha (Homo sapiens) (UniProt P41235). Description: ATG_HNF4a_TRANS: Attagene TRANS-FACTORIAL HepG2 Assay for human Hepatocyte Nuclear Factor 4 alpha (HNF4a) (AID 2282982). As to conditions: HepG2 HNF4a transactivation reporter, mRNA readout. In outline:
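Readout is fluorescent reporter-transcript fragments resolved by capillary electrophoresis after RT-PCR from HepG2 cells dosed for 24 h. Cells carried transfected GAL4-UAS reporter constructs measuring exogenous NR-GAL4 chimera activity; DMSO served as baseline.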

A short description of experiment [16]: ATG_M_32_TRANS: Attagene TRANS-FACTORIAL HepG2 Assay for M32 Transcription Factor (Internal Marker) (AID 2282984).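 Also: transcript level of a background control reporter unit measured by RT-PCR and capillary electrophoresis.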 As to conditions: HepG2 Attagene TRANS M32 internal marker reporter. The essentials: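 Measures reporter mRNA induction in human HepG2 liver cells after 24 h chemical treatment. Transcripts from transiently transfected GAL4-UAS reporter units are amplified, fluorescently labelled and sized by capillary electrophoresis; gain of signal relative to DMSO.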

The nature of experiment [17]: ATG_GAL4_TRANS: Attagene TRANS-FACTORIAL HepG2 Assay for GAL4 (Internal Marker) (AID 2282976). As to conditions: HepG2 Attagene TRANS GAL4 internal marker reporter. In outline:
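First, HepG2 cells were transfected with reporter units under GAL4-UAS control. Next, they were treated with chemical for 24 h. Finally, RNA was reverse-transcribed, PCR-amplified, FAM-labelled and resolved by capillary electrophoresis, with induction scored against DMSO.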

The target in experiment [18] is Nuclear receptor subfamily 4 group A member 2 (Homo sapiens) (UniProt P43354). Description: ATG_NURR1_TRANS: Attagene TRANS-FACTORIAL HepG2 Assay for human Nuclear Receptor Related Protein 1 (NURR1) (AID 2282985). As to conditions: HepG2 Attagene TRANS reporter, mRNA readout. The essentials: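 Transient transfection of HepG2, human liver cells, with multiple GAL4-UAS reporter transcription units. Cells dosed 24 h, RNA isolated, reverse-transcribed, PCR-amplified, FAM-labelled, HpaI-digested, sized by capillary electrophoresis. DMSO served as negative control.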
Sequence of Nuclear receptor subfamily 4 group A member 2 (Homo sapiens) (P43354 whole entry, looked up, the tested form may be a part): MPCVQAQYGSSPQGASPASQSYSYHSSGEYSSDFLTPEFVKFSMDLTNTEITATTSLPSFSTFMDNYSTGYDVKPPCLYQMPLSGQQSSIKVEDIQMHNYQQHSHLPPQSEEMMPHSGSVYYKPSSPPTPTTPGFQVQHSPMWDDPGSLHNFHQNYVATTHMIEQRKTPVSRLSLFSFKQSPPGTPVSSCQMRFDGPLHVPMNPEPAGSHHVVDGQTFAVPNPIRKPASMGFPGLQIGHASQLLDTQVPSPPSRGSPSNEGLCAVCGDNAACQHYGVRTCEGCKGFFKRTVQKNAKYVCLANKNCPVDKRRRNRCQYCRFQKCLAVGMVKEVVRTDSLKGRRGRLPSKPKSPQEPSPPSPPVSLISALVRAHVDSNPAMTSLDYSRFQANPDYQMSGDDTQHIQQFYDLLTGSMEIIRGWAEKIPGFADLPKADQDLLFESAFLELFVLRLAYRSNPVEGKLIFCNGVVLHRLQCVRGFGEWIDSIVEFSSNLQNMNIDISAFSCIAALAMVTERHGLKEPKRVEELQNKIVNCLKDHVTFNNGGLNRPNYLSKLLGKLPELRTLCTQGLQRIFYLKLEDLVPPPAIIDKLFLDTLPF

Sequence of Estrogen receptor (Homo sapiens) (P03372 whole entry, looked up, the tested form may be a part): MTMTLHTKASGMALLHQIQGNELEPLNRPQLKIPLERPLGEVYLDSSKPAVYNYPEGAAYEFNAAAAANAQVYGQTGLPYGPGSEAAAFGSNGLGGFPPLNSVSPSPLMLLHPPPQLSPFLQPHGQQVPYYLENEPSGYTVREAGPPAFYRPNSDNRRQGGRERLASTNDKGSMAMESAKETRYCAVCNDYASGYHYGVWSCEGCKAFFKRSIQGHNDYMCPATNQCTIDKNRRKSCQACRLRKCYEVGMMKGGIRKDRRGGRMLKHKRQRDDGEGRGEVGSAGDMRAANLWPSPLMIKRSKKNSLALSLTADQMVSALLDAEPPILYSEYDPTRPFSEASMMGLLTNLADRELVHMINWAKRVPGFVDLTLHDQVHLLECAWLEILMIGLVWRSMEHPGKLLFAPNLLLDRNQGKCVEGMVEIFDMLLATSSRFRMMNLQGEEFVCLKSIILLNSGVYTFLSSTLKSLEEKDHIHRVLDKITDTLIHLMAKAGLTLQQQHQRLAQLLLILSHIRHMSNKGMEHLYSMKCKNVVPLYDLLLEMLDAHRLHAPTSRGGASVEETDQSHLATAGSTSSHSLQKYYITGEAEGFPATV
Sequence of X-box-binding protein 1 (Homo sapiens) (P17861 whole entry, looked up): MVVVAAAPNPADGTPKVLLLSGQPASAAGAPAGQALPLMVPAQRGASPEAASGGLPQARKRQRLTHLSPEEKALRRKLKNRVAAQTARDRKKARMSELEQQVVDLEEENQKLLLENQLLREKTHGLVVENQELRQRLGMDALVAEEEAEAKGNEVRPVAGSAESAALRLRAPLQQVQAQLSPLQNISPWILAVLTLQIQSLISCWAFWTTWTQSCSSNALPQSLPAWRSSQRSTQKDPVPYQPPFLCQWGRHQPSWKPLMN
Sequence of Oxysterols receptor LXR-beta (Homo sapiens) (P55055 whole entry, looked up, the tested form may be a part): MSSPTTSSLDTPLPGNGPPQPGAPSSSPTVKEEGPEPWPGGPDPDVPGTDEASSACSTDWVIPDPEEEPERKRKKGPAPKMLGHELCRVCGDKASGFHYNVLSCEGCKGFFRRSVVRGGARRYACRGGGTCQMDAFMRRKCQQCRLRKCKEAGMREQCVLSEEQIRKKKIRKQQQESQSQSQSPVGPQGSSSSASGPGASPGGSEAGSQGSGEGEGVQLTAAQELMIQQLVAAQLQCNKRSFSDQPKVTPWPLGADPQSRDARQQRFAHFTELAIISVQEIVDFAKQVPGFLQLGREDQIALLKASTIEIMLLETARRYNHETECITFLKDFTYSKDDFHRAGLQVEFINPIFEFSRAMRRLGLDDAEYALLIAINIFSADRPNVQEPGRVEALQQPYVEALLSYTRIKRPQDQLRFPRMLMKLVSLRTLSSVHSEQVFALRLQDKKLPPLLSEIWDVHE
Sequence of Nuclear receptor subfamily 1 group I member 3 (Homo sapiens) (Q14994 whole entry, looked up, the tested form may be a part): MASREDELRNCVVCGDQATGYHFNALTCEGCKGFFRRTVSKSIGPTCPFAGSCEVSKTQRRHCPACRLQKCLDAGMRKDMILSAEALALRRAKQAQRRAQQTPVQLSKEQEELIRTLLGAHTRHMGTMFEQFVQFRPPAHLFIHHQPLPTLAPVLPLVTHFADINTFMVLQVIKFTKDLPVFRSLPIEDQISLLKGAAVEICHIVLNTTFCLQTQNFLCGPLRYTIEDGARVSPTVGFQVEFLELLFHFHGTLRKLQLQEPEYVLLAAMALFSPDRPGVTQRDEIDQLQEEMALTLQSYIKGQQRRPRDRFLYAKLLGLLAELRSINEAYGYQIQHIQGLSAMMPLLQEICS
Sequence of Transcriptional activator Myb (Homo sapiens) (P10242 whole entry, looked up): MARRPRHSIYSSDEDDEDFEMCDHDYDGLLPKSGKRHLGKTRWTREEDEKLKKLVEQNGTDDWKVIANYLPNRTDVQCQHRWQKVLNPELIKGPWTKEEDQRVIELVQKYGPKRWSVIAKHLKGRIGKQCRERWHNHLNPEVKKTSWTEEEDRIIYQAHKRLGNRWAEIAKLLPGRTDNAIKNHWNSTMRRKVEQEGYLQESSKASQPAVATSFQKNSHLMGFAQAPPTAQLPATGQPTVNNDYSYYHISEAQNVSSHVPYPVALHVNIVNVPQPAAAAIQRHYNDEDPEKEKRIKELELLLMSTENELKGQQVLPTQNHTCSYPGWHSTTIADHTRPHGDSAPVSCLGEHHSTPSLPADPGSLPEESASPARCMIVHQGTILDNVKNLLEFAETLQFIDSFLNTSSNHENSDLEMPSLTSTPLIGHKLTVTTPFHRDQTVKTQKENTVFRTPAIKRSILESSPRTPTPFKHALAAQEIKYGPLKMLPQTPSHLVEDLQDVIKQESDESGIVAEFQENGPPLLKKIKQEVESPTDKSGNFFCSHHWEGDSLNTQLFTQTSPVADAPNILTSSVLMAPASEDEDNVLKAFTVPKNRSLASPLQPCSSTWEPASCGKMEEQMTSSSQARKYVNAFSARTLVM
Sequence of Steroid hormone receptor ERR1 (Homo sapiens) (P11474 whole entry, looked up, the tested form may be a part): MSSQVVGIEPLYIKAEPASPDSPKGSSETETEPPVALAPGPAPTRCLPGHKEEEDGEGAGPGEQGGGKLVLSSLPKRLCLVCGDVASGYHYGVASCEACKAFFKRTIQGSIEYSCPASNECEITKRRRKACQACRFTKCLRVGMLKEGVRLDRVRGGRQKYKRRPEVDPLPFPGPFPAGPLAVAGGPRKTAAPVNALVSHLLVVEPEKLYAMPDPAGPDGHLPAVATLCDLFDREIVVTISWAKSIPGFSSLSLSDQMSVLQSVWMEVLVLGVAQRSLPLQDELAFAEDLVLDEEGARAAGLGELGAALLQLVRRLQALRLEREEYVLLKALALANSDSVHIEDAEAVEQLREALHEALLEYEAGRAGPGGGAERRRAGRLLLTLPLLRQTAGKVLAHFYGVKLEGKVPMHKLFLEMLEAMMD
Sequence of Hepatocyte nuclear factor 4-alpha (Homo sapiens) (P41235 whole entry, looked up, the tested form may be a part): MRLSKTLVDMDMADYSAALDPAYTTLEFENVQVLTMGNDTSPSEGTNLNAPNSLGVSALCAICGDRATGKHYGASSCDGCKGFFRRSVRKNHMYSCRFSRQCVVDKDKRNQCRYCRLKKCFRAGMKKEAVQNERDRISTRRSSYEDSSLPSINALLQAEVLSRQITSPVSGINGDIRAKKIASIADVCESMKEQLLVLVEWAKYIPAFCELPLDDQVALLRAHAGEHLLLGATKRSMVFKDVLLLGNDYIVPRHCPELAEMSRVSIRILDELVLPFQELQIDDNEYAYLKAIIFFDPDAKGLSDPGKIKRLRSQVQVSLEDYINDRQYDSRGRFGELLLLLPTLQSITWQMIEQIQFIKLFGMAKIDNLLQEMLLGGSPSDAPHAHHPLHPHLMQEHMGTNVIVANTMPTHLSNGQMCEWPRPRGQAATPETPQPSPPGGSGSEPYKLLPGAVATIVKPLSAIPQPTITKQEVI
Sequence of Oxysterols receptor LXR-alpha (Homo sapiens) (Q13133 whole entry, looked up, the tested form may be a part): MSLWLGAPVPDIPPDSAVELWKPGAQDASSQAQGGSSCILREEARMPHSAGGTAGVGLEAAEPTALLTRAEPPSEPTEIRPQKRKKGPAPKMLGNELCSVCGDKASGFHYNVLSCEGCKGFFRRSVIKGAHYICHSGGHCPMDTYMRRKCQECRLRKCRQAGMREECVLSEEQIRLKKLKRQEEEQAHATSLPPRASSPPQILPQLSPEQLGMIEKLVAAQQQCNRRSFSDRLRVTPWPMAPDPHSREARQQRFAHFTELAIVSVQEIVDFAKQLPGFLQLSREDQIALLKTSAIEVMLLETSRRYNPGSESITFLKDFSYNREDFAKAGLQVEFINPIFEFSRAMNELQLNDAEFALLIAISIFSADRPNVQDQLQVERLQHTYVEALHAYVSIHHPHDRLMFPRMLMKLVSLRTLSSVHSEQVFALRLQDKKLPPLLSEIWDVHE
Sequence of Estrogen-related receptor gamma (Homo sapiens) (P62508 whole entry, looked up, the tested form may be a part): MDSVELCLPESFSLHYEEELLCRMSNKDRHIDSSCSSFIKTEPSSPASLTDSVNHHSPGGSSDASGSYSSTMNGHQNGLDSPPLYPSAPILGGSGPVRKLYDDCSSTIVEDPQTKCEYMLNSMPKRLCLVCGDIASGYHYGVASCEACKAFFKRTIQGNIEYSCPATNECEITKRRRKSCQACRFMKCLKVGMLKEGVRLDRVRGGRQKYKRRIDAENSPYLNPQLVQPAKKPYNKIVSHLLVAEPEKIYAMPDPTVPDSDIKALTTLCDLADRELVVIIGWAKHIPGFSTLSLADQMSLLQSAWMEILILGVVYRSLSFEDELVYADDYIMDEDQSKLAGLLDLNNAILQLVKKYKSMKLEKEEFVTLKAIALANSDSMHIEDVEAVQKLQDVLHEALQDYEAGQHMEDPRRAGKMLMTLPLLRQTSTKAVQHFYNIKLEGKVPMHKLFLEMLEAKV

Take `COc1cccc2c1C(=O)c1c(O)c3c(c(O)c1C2=O)C[C@@](O)(C(=O)CO)C[C@@H]3O[C@H]1C[C@H](N)[C@H](O)[C@H](C)O1`: the AC50 (commonly the midpoint of the concentration-response curve, whichever way the signal moves) in experiment [1] is 1.26 µM (active); in experiment [4] it was 318 nM (active); in [7], 82.1 nM (active). Moreover, the result in experiment [2], in [3], in experiment [5], in [6], in experiment [8] and in experiment [9] was inactive. Besides, the compound was called inactive in [10], in [11] and in experiment [12].
As for `CCCCCCCCCCCCCO`, the AC50 was 34.3 µM (active) in experiment [1], 65.7 µM (active) in [5] and 34.3 µM (active) in experiment [12]. The result in [2], in [3], in experiment [4], in [13], in experiment [6] and in experiment [7] was inactive. Also, the outcome in experiment [8], in experiment [14], in experiment [11], in [15] and in experiment [16] was inactive.
In the case of `Cc1cccc([N+](=O)[O-])c1C`, the compound was called inactive in experiment [1], in experiment [2], in [3], in [4], in [13] and in experiment [7]. Further, the compound was called inactive in [17], in experiment [16], in experiment [18] and in experiment [12]. Also, the AC50 in experiment [5] was 44.3 µM (active).
As to `CC1(C)NC(=O)NC1=O`, the compound was called inactive in [1], in experiment [2], in [3], in experiment [4], in experiment [13] and in [6]. In addition, the compound was called inactive in [7], in [8], in experiment [14], in experiment [10], in experiment [11] and in [15]. Besides, the compound was called inactive in experiment [16], in experiment [18] and in experiment [12]. Besides, the half-maximal activity concentration (AC50) in [5] was 26.3 µM (active).
